Screens (PubChem BioAssay)
D1 potentiator: potentiators of human D1 dopamine receptor. P21728. 360,000 compounds, 0.036% hits. potentiation, % at 10 µM. HEK293 TREx D1 cells, calcium flux, dopamine EC20 potentiation; in the data active = potentiation above about 30%; also: 0% is about no effect
LDHA inh: blocks human lactate dehydrogenase A. purified LDHA, NADH/diaphorase-resazurin fluorescence; active compounds read low. activity change, % (values are at about 110 or 230 µM). 480,000 compounds, 0.15% hits. AID 1347041; in the data active = activity change below about -30%;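 also: plate controls were DMSO wells for no effect and wells without enzyme for full effect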
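Remaining NADH was detected by diaphorase (0.133 mg/mL) converting 37 µM resazurin to fluorescent resorufin, read at 0 and 20 minutes. The preceding 5-minute room-temperature reaction used 2 nM LDHA, 0.2 mM sodium pyruvate and 0.06 mM NADH at pH 7.4.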
TRHR agonist: agonists of human TRH receptor | P34981 | TRHR cells, calcium flux fluo-8, FDSS agonist mode | activation, % at 2 µM | 360,000 compounds, 0.18% hits | AID 493084; also: 0% is about no effect
Target sequence (P34981 whole entry, looked up): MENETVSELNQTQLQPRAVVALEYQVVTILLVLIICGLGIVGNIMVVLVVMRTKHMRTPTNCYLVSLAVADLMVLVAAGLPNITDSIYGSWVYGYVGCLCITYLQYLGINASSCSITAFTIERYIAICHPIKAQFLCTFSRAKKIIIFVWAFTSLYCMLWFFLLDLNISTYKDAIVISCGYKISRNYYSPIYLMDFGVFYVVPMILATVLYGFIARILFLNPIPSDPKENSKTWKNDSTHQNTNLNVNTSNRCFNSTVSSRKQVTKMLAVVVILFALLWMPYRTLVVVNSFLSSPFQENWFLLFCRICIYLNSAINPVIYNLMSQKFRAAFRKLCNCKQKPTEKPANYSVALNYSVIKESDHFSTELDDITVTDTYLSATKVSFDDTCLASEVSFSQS
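Read-out: compound-evoked intracellular calcium rise in TRHR cells, fluo-8 dye, kinetic FDSS fluorescence at 1 s/cycle following a 10-cycle baseline. Cells cultured overnight before dye loading (30 min–1.5 h, RT).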
TRHR enhancer: TRH receptor (human) allosteric enhancement; P34981; TRHR cells, fluo-8 calcium fluorescence, EC20 TRH enhancement; enhancement, % at 2 µM; 360,000 compounds, 0.66% hits; AID 493056; in the data active = enhancement above about 30%; also: 0% is about no effect
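Enhancer read-out: after compound pinning and an initial kinetic agonist-mode read, an EC20 of TRH (10 nM final) was injected and fluo-8 calcium signal (Ex 480/Em 530) followed at 1 s/cycle for 100 cycles in TRHR-expressing cells.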
D1 agonist: agonists of human D1 dopamine receptor. P21728. HEK293 T-REx D1 cells, calcium flux, agonist mode. activation, % at 2 µM. 360,000 compounds, 1% hits. AID 504660; also: 0% is about no effect
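Agonism was scored from calcium flux recorded over 180 s (1 read/s) after pintool compound addition, following a 10-cycle baseline. Cells were inducible force-coupled HEK293 TREx D1, plated overnight at 30 C and loaded with no-wash calcium dye.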
D1 antagonist: human D1 dopamine receptor antagonism; activity change, negative = inhibition, % at 10 µM; HEK293 TREx D1 cells, calcium flux, dopamine EC80; active compounds read low; 360,000 compounds, 3.2% hits; P21728; in the data active = activity change below about -30%; also: % is scaled to controls: 0 for no effect and ±100 for the full control effect
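After overnight tetracycline induction at 30 C, force-coupled D1 HEK293 cells took up a no-wash calcium dye at room temperature. Compounds were added and monitored 180 s, and the response to EC80 dopamine was then recorded.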
The depositor's hits bear a star; . = not tested or not shown. The list is not random: actives were taken first. Their share in the collection is about 3.6%. Rule as the data show it, unless noted: active = activation above about 30%; inactive = the rest.

SMILES	D1 potentiator	LDHA inh	TRHR agonist	TRHR enhancer	D1 agonist	D1 antagonist
CC12CCC(C(=O)Nc3nccs3)(OC1=O)C2(C)C (stereo not drawn)	-2	0	0	3	0	-31*
COc1ccc(C(=O)C[n+]2ccc(Cl)c3ccc(Cl)cc32)cc1	.	-60*	.	.	.	.
Cc1nc2sc3c(c2c(-c2ccccc2)c1C(N)=O)CCCC3	.	3	.	.	.	.
O=C(Nc1ccc(Cl)cc1Cl)C1CCC(=O)N1Cc1ccccc1Cl (stereo not drawn)	-1	-2	0	1	37*	9
O=C(NCCCN1CCN(c2ccccc2)CC1)Nc1ccccc1C(F)(F)F	-9	-5	0	-1	-1	-28
COc1ccc(Cl)cc1C(=O)NCc1ccc2c(c1)OCO2	4	-5	0	-8	6	11
CCOc1cc(C(=S)N2CCOCC2)ccc1OS(=O)(=O)c1ccc(NC(C)=O)cc1	-5	-11	1	-3	7	-33*
CC(Sc1ncc(-c2cccc(Br)c2)o1)C(=O)NCCc1ccccc1 (stereo not drawn)	.	-5	.	.	.	.
COc1cccc(/C=C/c2nc(C#N)c(N3CCCC3)o2)c1	.	-2	.	.	.	.
CN1CCCN(C(=O)CC(c2ccccc2)c2ccccc2)CC1	-4	1	-1	-1	0	8
CCC1CCCCN1C(=O)Cn1c(=O)n(-c2ccc(Cl)c(Cl)c2)c(=O)c2c(C)c(C(=O)N(C)C)sc21 (stereo not drawn)	0	-5	-1	-3	0	-34*
CCCCc1cc(=O)oc2cc(OC(C)C(=O)NCc3ccncc3)ccc12 (stereo not drawn)	.	-1	.	.	.	.
Cc1cc(=O)oc2cc(OC/C(=N\O)c3ccc(Cl)cc3)c(Cl)cc12	.	-1	.	.	.	.
Cc1cc(C(F)F)n2ncc(C(=O)NCc3ccccc3C(F)(F)F)c2n1	9	-1	0	-14	6	15
CC(=O)c1ccc(NC(=O)c2nc(-c3ccc(Cl)cc3)n3c2CCCCC3)cc1	-3	1	0	-19	4	16
Cc1ccsc1C(=O)NCCSC1CCCC1	.	-2	.	.	.	.
CC(Oc1ccccc1)C(=O)Nc1cccc(-c2nc3ccccc3[nH]2)c1 (stereo not drawn)	-9	-5	0	3	14	-40*
CC(C)[C@H](NC(=O)c1ccccc1F)C(=O)Nc1cccc(S(=O)(=O)N2CCCCC2)c1	.	-3	.	.	.	.
O=C(NCc1ccccc1CN1CCOCC1)c1cnn(-c2ccccc2)c1	.	5	.	.	.	.
O=C(CCCc1nc(-c2ccc(Cl)cc2)no1)N1CCOCC1	-6	-2	1	-2	2	-41*
COc1ccc(-c2cc(C(=O)O)c3c(C)nn(-c4ccccn4)c3n2)cc1	-5	-1	-1	-1	4	-40*
CC1=NN(c2ccccc2)C(=O)C1=Cc1ccccc1	.	7	.	.	.	.
CCOC(=O)c1cc(NC(=O)c2cccc(C)c2)c(=O)n2c1oc1ccccc12	.	11	.	.	.	.
O=C(c1nc2n(n1)C(c1ccc(Cl)cc1)C=C(c1ccccc1)N2)N1CCOCC1 (stereo not drawn)	3	-2	33*	6	27	7
COC(=O)c1cn(NC(=O)/C=C/c2ccc(OC)c(OC)c2)c(=O)c2ccccc12	-11	1	1	0	0	-74*
O=C(Cc1nnc(-c2cc3ccccc3[nH]2)o1)Nc1cc(C(F)(F)F)ccc1Cl	-4	-1	0	-4	1	5
Cc1cc(C)cc(N=Cc2[nH]c3ccc(Br)c(Cl)c3c2O)c1	-4	19	36*	1	55*	-4
Cc1cccnc1NC(=O)CNC(=O)COc1ccccc1	-6	-6	0	33*	5	32
Cc1cccc(N2CCN(S(=O)(=O)c3ccc4c(c3)C(C(C)C)C(=O)N4)CC2)c1C (stereo not drawn)	0	4	-1	2	6	-37*
